Among the test systems are NCI-H23 lung; NCI-H226 lung; NCI-H322M lung; HOP-62 NSCLC; NCI-H460 lung; HOP-92 NSCLC; A549/ATCC NSCLC; 786-0 renal; COLO 205 colon; DU-145 prostate; K-562 leukemia; MALME-3M melanoma; MDA-MB-231 breast; SF-268 CNS; SF-295 CNS; SF-539 CNS; UACC-257 melanoma; M14 melanoma; RXF 393 renal.
What all share (test): NCI-60 one-dose screen, 48 h (100 = growth as untreated, 0 = no growth, -100 = all killed)
What all share (details): 10 µM unless noted

The panel holds about 83,000 compounds, 20% with a hit somewhere; the sample as a whole holds those more often.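 Single-concentration screen, 48 h exposure, 96-well plates. Endpoint: percent growth. Below 10 = active.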 Values without a mark were called inactive. Active and inactive are the calls of the source.

In the case of `Clc1cc(Cl)cc(N2N=C(c3cccc(Nc4ccncc4)c3)CC2c2ccc3c(c2)OCO3)c1` (stereo not given), the growth in the experiment with NCI-H23 lung was 80.1%; with NCI-H226 lung, 83.9%; in the experiment with NCI-H322M lung, 68.3%; in the experiment on HOP-62 NSCLC it was -31.2% (active); in the experiment on NCI-H460 lung it was -90.2% (active); in the experiment on HOP-92 NSCLC it was 57.9%. In addition, the growth was 15.2% in the experiment on A549/ATCC NSCLC; 91.7% in the experiment with 786-0 renal; -47.5% (active) in the experiment on COLO 205 colon; 28.9% in the experiment with DU-145 prostate; 3.33% (active) in the experiment with K-562 leukemia; -40.2% (active) in the experiment with MALME-3M melanoma. Also, the growth is 33.1% in the experiment with MDA-MB-231 breast; 72.1% with SF-268 CNS; 40.7% in the experiment with SF-295 CNS; 83.3% with SF-539 CNS; 51.2% with UACC-257 melanoma; 85.3% in the experiment with M14 melanoma.

With `CC1(C)[C@H](O)CC[C@]2(C)[C@@H]1CC[C@@]13C[C@@H](CC[C@H]12)[C@@](O)(CO)C3`, the growth was 105% in the experiment with NCI-H23 lung; 99.7% with NCI-H226 lung; 113% in the experiment with NCI-H322M lung; 103% in the experiment on HOP-62 NSCLC; 104% in the experiment with NCI-H460 lung; 126% in the experiment on HOP-92 NSCLC. Further, the growth with A549/ATCC NSCLC is 107%; with 786-0 renal it was -45% (active); in the experiment with COLO 205 colon it was 119%; in the experiment with DU-145 prostate, 117%; with K-562 leukemia, 104%; in the experiment on MALME-3M melanoma, 111%. Also, the growth in the experiment with MDA-MB-231 breast is 114%; with SF-268 CNS, 108%; in the experiment on SF-295 CNS it was 103%; with SF-539 CNS, 106%; in the experiment with UACC-257 melanoma, 107%; in the experiment with M14 melanoma, -30.7% (active).

For `CCCCCCN(C)Cc1ccc(OCCOc2ccc(CN(C)CCCCCC)cc2)cc1`, the growth is 11% in the experiment with NCI-H23 lung; 50% in the experiment on NCI-H226 lung; 3.16% (active) with NCI-H322M lung; 17.9% in the experiment with HOP-62 NSCLC; -77.5% (active) in the experiment on NCI-H460 lung; -9.72% (active) with HOP-92 NSCLC. Further, the growth in the experiment on A549/ATCC NSCLC was 44%; in the experiment with 786-0 renal, -72.6% (active); in the experiment with COLO 205 colon, -67.4% (active); in the experiment with DU-145 prostate, 50.1%; in the experiment with K-562 leukemia, -20.7% (active); in the experiment on MALME-3M melanoma it was -80.6% (active). Besides, the growth is 4.17% (active) with MDA-MB-231 breast; -29.2% (active) in the experiment with RXF 393 renal; 45.5% in the experiment on SF-268 CNS; -51.9% (active) in the experiment on SF-295 CNS; 13.5% in the experiment with SF-539 CNS; -52.5% (active) in the experiment with UACC-257 melanoma. The growth with M14 melanoma is -96.9% (active).

Consider `Cc1[nH]n(C(=O)c2ccncc2)c(=O)c1N=Nc1ccc(F)c(Cl)c1`, for which the growth in the experiment with NCI-H23 lung was 92.1%; in the experiment on NCI-H226 lung, 91.9%; in the experiment with NCI-H322M lung it was 110%; in the experiment with HOP-62 NSCLC, 95.8%; in the experiment with NCI-H460 lung it was 109%; with HOP-92 NSCLC, 89.7%. The growth is 107% in the experiment with A549/ATCC NSCLC; 92.9% with 786-0 renal; 126% with COLO 205 colon; 139% in the experiment on DU-145 prostate; 21.4% with K-562 leukemia; 104% with MALME-3M melanoma. Further, the growth with MDA-MB-231 breast is 100%; in the experiment with SF-268 CNS, 94.2%; with SF-295 CNS, 91.1%; in the experiment on SF-539 CNS, 97%; in the experiment on UACC-257 melanoma, 11.7%; in the experiment with M14 melanoma, 99.8%.

`O=C(N/N=C/c1ccc(F)cc1)c1ccccc1Nc1cccc(C(F)(F)F)c1`: the growth is 104% with NCI-H23 lung; 95.8% in the experiment on NCI-H226 lung; 111% with NCI-H322M lung; 109% with HOP-62 NSCLC; 101% in the experiment on NCI-H460 lung; 76.4% in the experiment with HOP-92 NSCLC. The growth is 53.3% in the experiment with A549/ATCC NSCLC; 95.5% in the experiment with 786-0 renal; 120% in the experiment with COLO 205 colon; 96.8% in the experiment with DU-145 prostate; 83.9% in the experiment with K-562 leukemia; 111% in the experiment with MALME-3M melanoma. For the same compound, the growth with MDA-MB-231 breast was 117%; with SF-268 CNS it was 82.6%; with SF-295 CNS, 121%; in the experiment with SF-539 CNS, 109%; in the experiment on UACC-257 melanoma it was 105%; in the experiment on M14 melanoma it was 95%.

As to `O=C(N/N=C/c1cccc(O)c1)c1ccccc1Nc1cccc(C(F)(F)F)c1`, the growth in the experiment with NCI-H23 lung is 96.4%; in the experiment on NCI-H226 lung, 76.7%; with NCI-H322M lung it was 77.9%; with HOP-62 NSCLC it was 73%; with NCI-H460 lung, 102%; in the experiment on HOP-92 NSCLC it was 63%. Moreover, the growth with A549/ATCC NSCLC was 29.1%; in the experiment on 786-0 renal, 43.5%; in the experiment with COLO 205 colon it was 117%; with DU-145 prostate, 88.7%; in the experiment with MALME-3M melanoma, 76.3%; in the experiment on MDA-MB-231 breast it was 73.8%. Also, the growth in the experiment with SF-268 CNS was 69.5%; in the experiment with SF-295 CNS, 52.2%; in the experiment with SF-539 CNS it was 103%; with UACC-257 melanoma it was 64.9%; with M14 melanoma it was 58.8%.

As to `CCCCCCNC(=O)Oc1ccc(/C(=C(/CC)Cc2ccccc2)c2ccc(OCCN(CC)CC)cc2)cc1`, the growth in the experiment with NCI-H23 lung was 88%; in the experiment on NCI-H226 lung, 89.3%; in the experiment with NCI-H322M lung, 87.5%; in the experiment with HOP-62 NSCLC it was 88.8%; in the experiment on NCI-H460 lung, -41.3% (active); in the experiment with HOP-92 NSCLC, 42.3%. Besides, the growth in the experiment with A549/ATCC NSCLC was 56.2%; with 786-0 renal, 63.7%; in the experiment on COLO 205 colon, -48.6% (active); in the experiment on DU-145 prostate it was 80.8%; with K-562 leukemia, -11.6% (active); in the experiment with MALME-3M melanoma it was 17.4%. The growth in the experiment on MDA-MB-231 breast is 67.5%; with RXF 393 renal it was 60.2%; with SF-268 CNS, 76.5%; with SF-295 CNS, 102%; in the experiment with SF-539 CNS, 86.1%; in the experiment on UACC-257 melanoma, 86%. The growth in the experiment on M14 melanoma is 39.4%.

With `CCCC1C(C(=O)OCC)=C(N)Oc2cc(O)ccc21` (stereo not given), the growth in the experiment on NCI-H23 lung is 90.7%; with NCI-H226 lung, 78.9%; in the experiment on NCI-H322M lung, 109%; with HOP-62 NSCLC, 76.7%; in the experiment on NCI-H460 lung, 93.1%; in the experiment on HOP-92 NSCLC it was 74.8%. Also, the growth was 95.1% in the experiment with 786-0 renal; 96.3% in the experiment with COLO 205 colon; 103% in the experiment on DU-145 prostate; 85.6% in the experiment with K-562 leukemia; 98.8% with MALME-3M melanoma; 93.6% in the experiment on MDA-MB-231 breast. In addition, the growth with RXF 393 renal was 131%; in the experiment with SF-268 CNS, 104%; in the experiment on SF-295 CNS it was 102%; in the experiment with SF-539 CNS, 93.8%; in the experiment on UACC-257 melanoma it was 104%; in the experiment with M14 melanoma, 90.5%.
